Screens as filed in PubChem.
SIRT5 block – SIRT5 desuccinylase inhibitors, primary screen, biochemical, fluorescence imaging, single point, set 5 | Purified SirT5, succinyl-peptide AMC, trypsin-coupled fluorescence | inhibition, % at 15 µM | 1.1% of 330,000 active | AID 652115, 2013; in the data active = inhibition above about 15%
Target sequence (Q9NXA8 whole entry, looked up): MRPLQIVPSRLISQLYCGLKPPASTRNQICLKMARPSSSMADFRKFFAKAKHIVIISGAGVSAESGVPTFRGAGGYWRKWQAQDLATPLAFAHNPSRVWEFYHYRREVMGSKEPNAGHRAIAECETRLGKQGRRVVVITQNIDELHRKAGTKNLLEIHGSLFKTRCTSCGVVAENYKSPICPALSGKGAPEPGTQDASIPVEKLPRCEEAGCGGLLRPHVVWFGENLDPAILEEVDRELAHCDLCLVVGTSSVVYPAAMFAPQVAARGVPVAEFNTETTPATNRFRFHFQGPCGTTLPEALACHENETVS
PvdQ inh – P. aeruginosa PvdQ acylase inhibitors, primary screen, biochemical, fluorescence, plate reader and imaging, single point | PvdQ acylase [Pseudomonas aeruginosa LESB58] | purified PvdQ acylase | inhibition, % at 10 µM | 0.063% of 340,000 active; in the data active = inhibition above about 30%, passing the limit was not always enough;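 also: 0% = vehicle neutral wells and 100% = reference inhibitor wells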
dFosB act – activators of delta FosB homodimer, primary screen, biochemical, fluorescence polarization, TAMRA-CDK5 oligo, single point; purified delta FosB; percent of positive-control signal above neutral wells; activation, % at 25 µM; 0.99% of 340,000 active;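 active = mean activation above about 17%, with every replicate also reaching it, limit read from the data, passing the limit was not always enough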
FGF22 binding – binders of human FGF22 protein, primary screen, FGF22 synaptogenesis inhibitor project, biophysical, thermal shift, single point; AID 651658, 2012; 1.5% of 340,000 active; recombinant FGF22 thermal shift, SYPRO orange fluorescence; percent of sucrose octasulfate shift, DMSO zero; Fibroblast growth factor 22 (Homo sapiens), Q9HCT0; activity (Tm shift, normalised), % at 9.99 µM;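 active = mean Tm shift, scaled 0 neutral to 100 positive control, at about 1.3% or above, every replicate too, limit read from the data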
Target sequence (Q9HCT0 whole entry, looked up): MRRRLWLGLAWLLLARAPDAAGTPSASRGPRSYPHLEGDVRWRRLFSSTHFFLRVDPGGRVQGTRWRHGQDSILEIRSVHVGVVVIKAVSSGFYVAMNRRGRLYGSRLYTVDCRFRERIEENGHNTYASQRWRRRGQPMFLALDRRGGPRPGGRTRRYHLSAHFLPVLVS
CDK5 p35 inh – inhibitors of human CDK5/p35 kinase, primary screen, biochemical, single concentration | 0.01% of 330,000 active | inhibition, % at 10 µM | Recombinant CDK5/p35, ADP-Glo luminescence, 60 min;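 active = highest replicate inhibition of at least 50% and at least 75% of replicates reaching 50%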;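 also: plate controls were DMSO neutral control for no effect and GW8510 at 10 µM for full effect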
PglD inh – C. jejuni PglD acetyltransferase inhibitors, primary screen, biochemical, DTNB colorimetric, single point | UDP-N-acetylbacillosamine N-acetyltransferase PglD (Campylobacter jejuni) | purified PglD enzyme, DTNB colorimetric CoA detection | inhibition, % at 12.5 µM | 0.098% of 360,000 active | AID 602405, 2012; in the data active = inhibition above about 16%, passing the limit was not always enough
An asterisk follows results filed as active; · = no result shown. Shown are actives, neighbours in structure and some others; about 2.8% of the full set was active somewhere.

SMILES	SIRT5 block	PvdQ inh	dFosB act	FGF22 binding	CDK5 p35 inh	PglD inh
COc1ccc(NC(=O)N(C)C[C@H]2Oc3cc(-c4ccc(C)cc4)ccc3S(=O)(=O)N([C@H](C)CO)C[C@H]2C)cc1	-1.6	·	·	1.7*	·	2.8
COc1cc(OC)cc(-c2c(C#Cc3ccsc3)c3cc(-c4ccc5[nH]ccc5c4)ccc3n2C)c1	·	-10.8	22.9*	0.0	-0.3	-2.3
Oc1cccc(Nc2nc(-c3ccccc3Cl)nc3ccccc23)c1	1.4	7.5	-0.1	1.6*	0.8	1.6
CCCNC(=O)C[C@@H]1C[C@H]2c3cc(NS(=O)(=O)c4ccccc4)ccc3O[C@H]2[C@@H](CO)O1	·	·	·	0.1	·	-6.1
CC(=O)N(c1nc(/C=C\C(=O)O)cs1)c1ccccc1F	16.9*	-3.3	12.2	0.2	-1.4	3.1
CCOc1ccccc1C(=O)N1CCN(c2cccc(Cl)c2)CC1	·	-8.9	-7.6	·	-0.3	-2.2
Cc1nc(N)sc1-c1csc(Nc2cccc(C(=O)O)c2)n1	27.4*	-25.8	-21.6	0.0	-6.2	7.8
O=c1[nH][nH]c2c([N+](=O)[O-])ccc(F)c12	·	·	·	-0.5	·	·
COc1ccc(NC(=O)N(C)C[C@H]2Oc3c(NC(=O)Nc4ccc5c(c4)OCO5)cccc3C(=O)N([C@@H](C)CO)C[C@H]2C)cc1	-1.1	·	·	-0.4	·	-1.3
COc1ccc(NC(=O)Nc2ccc3c(c2)C(=O)N([C@@H](C)CO)C[C@@H](C)[C@H](CN(C)C)O3)cc1	-1.3	·	·	0.0	·	6.2
COc1ccc(NC(=O)N(C)C[C@H]2Oc3c(NC(=O)Nc4cccc5ccccc45)cccc3C(=O)N([C@H](C)CO)C[C@H]2C)cc1	-8.5	·	·	-1.2	·	-3.6
C[C@H]1CN([C@@H](C)CO)C(=O)c2cc(-c3cccc(F)c3)cnc2O[C@@H]1CN(C)C(=O)C1CCC1	4.8	·	·	-0.1	·	-0.2
Cc1ccc(C(=O)NCC(=O)OCC(=O)NCC(F)(F)F)cc1	-1.1	1.8	-1.7	44.1*	-2.2	·
CCN(CC)CCNC(=O)c1ccc(Sc2ccc(Cl)cc2)c(NC(C)=O)c1	-0.3	-3.5	1.2	45.4*	1.5	·
Nc1ccc(C(=O)Nc2ccc3c(O)cc(S(=O)(=O)O)cc3c2)cc1	65.8*	-6.2	-7.7	-0.3	-0.4	-1.0
Brc1ccc(C2Nc3cccc4cccc(c34)N2)s1	0.8	-8.9	23.1*	0.2	1.6	·
O=C(Cn1cc(C(F)(F)F)cc(Cl)c1=O)Nc1cccc(Cl)c1	-3.3	-9.2	6.4	-0.2	2.7	·
C[C@@H]1CN([C@H](C)CO)C(=O)c2cccc(NS(=O)(=O)c3ccccc3)c2O[C@@H]1CN(C)CC1CC1	-0.8	·	·	-0.1	·	-3.9
Cc1ccc(S(=O)(=O)N(C)C[C@@H]2OCCCC[C@H](C)Oc3ccc(NS(=O)(=O)c4ccc(F)cc4)cc3C(=O)N([C@H](C)CO)C[C@H]2C)cc1	22.2*	·	·	-0.3	·	-1.0
Cn1nc(C(=O)N2CCN(S(=O)(=O)c3ccc(Cl)cc3)CC2)c2ccccc2c1=O	-0.9	-5.5	-10.8	-0.1	0.3	-7.6
Cc1ccc(S(=O)(=O)N(C)C[C@H]2Oc3ccc(NC(=O)c4ccncc4)cc3CC(=O)N([C@@H](C)CO)C[C@@H]2C)cc1	·	·	·	-0.1	·	1.4
O=C(COC(=O)C1CCC(=O)N1)Nc1ccccc1Br (stereo not drawn)	-7.4	-2.4	-2.8	43.1*	-1.9	8.1
CCCC(=O)Nc1ccc2c(c1)C(=O)N(C)[C@@H]1CC[C@H](CC(=O)NCCc3ccncc3)O[C@H]1CO2	-2.6	·	·	-0.1	·	0.2
CC(C)C#Cc1ccc2c(c1)O[C@H](CN(C)S(=O)(=O)c1cn(C)cn1)[C@@H](C)CN([C@H](C)CO)S2(=O)=O	4.0	·	·	-0.8	·	-3.2
O=C(Nc1cccc(-c2nc3ccccc3s2)c1)c1cc(-n2cnnc2)ccc1Cl	·	2.2	-5.5	·	-1.9	1.8
SMILES	SIRT5 block	PvdQ inh	dFosB act	FGF22 binding	CDK5 p35 inh	PglD inh
CN(C)C(=O)c1cccc(-c2ccc([C@H]3[C@H]4CN(S(C)(=O)=O)CCCCN4[C@H]3CO)cc2)c1	-1.2	·	·	0.7	·	-4.2
Cc1cc(C)nc(SCCn2c(N3CCCCC3)nc3c2c(=O)n(C)c(=O)n3C)n1	·	-6.3	-1.0	·	-1.0	-1.7
O=C(NC1CCCCC1)C1c2ccccc2OCC(=O)N1Cc1ccco1 (stereo not drawn)	16.4*	·	·	-0.2	·	·
O=C(Nc1ccccc1C(=O)O)c1ccc2c(c1)C(=O)N(c1cccc([N+](=O)[O-])c1)C2=O	18.4*	6.2	-5.1	-0.2	-0.6	5.0
O=C(N/N=C/c1ccc(OCc2cnc(Cl)s2)cc1)c1ccncc1	0.8	-10.6	-11.2	43.2*	-3.7	·
CC(C)N1CCc2c(sc(NC(=O)c3cc4cc([N+](=O)[O-])ccc4s3)c2C(N)=O)C1	0.8	0.1	48.2*	0.1	0.7	-7.9
CCNC(=O)C[C@H]1CC[C@H]2[C@H](COc3ccc(NC(=O)Nc4cccc(C)c4)cc3C(=O)N2C)O1	-0.2	·	·	-0.4	·	1.2
Cc1ccc(S(=O)(=O)Nc2cccc3c2O[C@@H](CN(C)C(=O)Nc2c(C)noc2C)[C@H](C)CN([C@H](C)CO)C3=O)cc1	-0.2	·	·	-0.4	·	5.5
CC(NC(=O)COC(=O)/C=C/c1ccc(Cl)cc1)c1ccccc1 (stereo not drawn)	-0.8	14.5	2.1	43.5*	3.1	-6.8
CC1=Nc2ccccc2/C1=C/c1c(N)n2c(S(=O)(=O)CC(C)C)nsc2nc1=O	6.2	1.2	-5.8	44.0*	1.3	·
COc1cccc(Cn2cnc(-c3ccccc3OC)c2C2CC2)c1	·	·	·	43.3*	·	·
O=C(CCl)N=c1sccn1Cc1ccccc1Cl	-2.4	-11.5	1.1	0.0	-1.7	-5.6
C[C@H](CO)N1C[C@H](C)[C@@H](CN(C)C(=O)C2CCOCC2)Oc2ncc(-c3ccccc3)cc2C1=O	20.8*	·	·	0.0	·	3.6
C=CCN(Cc1nc(-c2ccc(OC)cc2)no1)C(=O)c1ccc2c(c1)OCO2	17.4*	-13.8	-7.0	0.1	0.3	4.7
Cc1noc(C)c1S(=O)(=O)Nc1ccc2c(c1)C(=O)N([C@@H](C)CO)C[C@@H](C)[C@@H](CN(C)Cc1ccc(Cl)c(Cl)c1)OCCCC[C@@H](C)O2	17.0*	·	·	-0.9	·	1.3
CN(C)CCCNC(=O)C[C@H]1CC[C@@H]2[C@H](COc3ccc(NC(=O)NC4CCCC4)cc3C(=O)N2C)O1	1.7	·	·	-0.1	·	-2.0
C[C@@H]1CN([C@H](C)CO)C(=O)c2cccc(NC(=O)CCCCCC(=O)Nc3ccccc3N)c2O[C@@H]1CN(C)C(=O)Nc1ccc2c(c1)OCO2	·	·	·	-0.6	·	·
CC(Sc1nc2ccccc2c(=O)n1CCCN1CCOCC1)C(=O)N1CCc2ccccc21 (stereo not drawn)	-6.5	-5.6	-0.1	43.6*	-1.4	·
COc1cccc(CNC(=O)C2CCN(S(=O)(=O)c3ccc(-n4cnnn4)cc3)CC2)c1	·	-24.3	-11.0	43.4*	-2.8	12.5
Cc1cc(C)c(NC(=O)CS(=O)CC(=O)N2CCN(c3ccc(F)cc3)CC2)c(C)c1 (stereo not drawn)	·	-10.3	-6.2	·	0.8	4.4
